About 83,000 compounds went through this panel and 20% of them were active in at least one assay; those are over-represented in the sample as a whole.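 Percent growth is the endpoint: 0 to 100 indicates growth inhibition (40 means 60% inhibition), 0 means no net growth, and negative values indicate cell death.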 A number with no mark means an inactive call. The source made the active and inactive calls.

Drawing on PubChem BioAssay (NCI), this text covers growth for 40 molecules.

The subject of this test is HCT-116 colon. The test is described as follows: NCI-60 one-dose screen, 48 h (100 = growth as untreated, 0 = no growth, -100 = all killed). The note with it: 10 µM unless noted. As for the experimental part: Growth inhibition of the HCT-116 human tumor cell line is measured as a screen for anti-cancer activity. Cells are grown in 96 well plates and exposed to the test compound for 48 hours. Compounds are tested at a single concentration, which is 10^-5 M for most compounds. The reported endpoint is percent growth (GI% or GIPRCNT), where numbers from 0 - 100% represent growth inhibition, and numbers from -100% - 0 represent cell death. For example, a value of 40 represents 60% growth inhibition. A value of 0 means no net growth occurred over the course of the experiment. A value of -40 indicates 40% of cells at the beginning of the experiment died by the end of the experiment. A value of -100 means all cells are dead at the end of the experiment.
NCI-60 Human Tumor Cell Lines Screen was performed using the standard one-dose NCI protocol, which is described in more detail at https://dtp.cancer.gov/discovery_development/nci-60/default.htm.
Compounds with GIPRCNT values below 10 were considered active. Activity score was based on GIPRCNT using the following formula: […]
Score is 0 for GIPRCNT values of 100 or above, 50 for GIPRCNT values of 0, and 100 for GIPRCNT values of -100.
Take `COc1ccc(-c2cc(-c3ccccc3)nc(SCCCC(=O)NO)n2)cc1OC`: the growth is 5.58% (active). The figure for `Cc1cc(N/N=C/c2nc(-c3ccccc3)oc2C)c2cc(Cl)ccc2n1` is -94.2% (active); for `COc1ccc2c(c1)cn1c3ccc(OC)cc3[nH]c(=O)c21` it is -75.8% (active); for `CCN(CC)c1ccc2[nH]c3c(C(N)=O)cc(=O)c(=O)c=3oc2c1` it is -10.9% (active). In the case of `Cc1ccc2[nH]c(=O)c3c(c2c1)Oc1ncn2nc(-c4ccco4)nc2c1C3c1ccc(Cl)cc1` (stereo not given), the growth is 89.6%. Next, `CC(C)(C)n1cc(-c2ccnc(NCCNS(=O)(=O)c3ccc(F)cc3)c2)c(-c2cccc(O)c2)n1`: 37.3%. Turning to `NC(=O)CCCN1C/C(=C\c2ccccc2)C(=O)c2ccccc21`, the growth is 101%. The figure for `CCOC(=O)CN1/C(=N/c2sc3c(c2C(=O)OCC)CCN(C(=O)OCC)C3)SC(=O)/C1=C\C(=O)OC` is 71.6%. Take `COc1ccc(-c2cn(-c3cccc(C(=O)/C=C/c4cc(OC)c(OC)c(OC)c4)c3)c(=O)[nH]2)cc1OC`: the growth is 63.6%.

On to `COc1ccc(C(=O)c2cc(OC)c(OC)c(OC)c2OC)cc1O`, for which the growth was 17.9%. Regarding `COc1cc(-c2nn(-c3cccc(NC(=O)c4ccc(N5CCOCC5)c(C(F)(F)F)c4)c3)cc2-c2ccncc2)ccc1Cl`, the growth was 8.35% (active). The figure for `O=C(Nc1cccc(-n2cc(-c3ccncc3)c(-c3ccc(Cl)c(O)c3)n2)c1)Nc1cccc(C(F)(F)F)c1` is 9.75% (active). The figure for `O=C(O)c1nc(-c2ccccc2)oc1N1CCOCC1` is 94.6%; for `C=C1C(=O)O[C@H]2[C@H]1CC/C(Cn1cc(CNC(=O)/C=C/c3c[nH]c4ccccc34)nn1)=C\CC[C@@]1(C)O[C@@H]21` it is 63.8%; for `CC(O)CN1CCCCC1` (stereo not given) it is 110%. In the case of `COc1ccc(-n2c(-c3ccccc3)c(-c3ccccc3)c3c(SCC(=O)N/N=C/c4ccc(Cl)cc4)ncnc32)cc1`, the growth is 87.8%. The figure for `NC(=S)N/N=C1\CCCC(C(F)(F)F)C1` (stereo not given) is 8.77% (active); for `CCN(CC)CCC(CNc1ccnc2cc(Cl)ccc12)c1ccccc1` (stereo not given) it is 28.3%; for `COc1ccc(C(=O)NC(=O)Nc2cc3c(cc2F)/C(=C/c2[nH]c(C)c(CCC(=O)O)c2C)C(=O)N3)c(F)c1` it is 37%. Next, `COc1cccc(-c2nc3sccn3c2-c2ccnc(NCCCNS(=O)(=O)c3ccc(F)cc3)c2)c1`: 25.5%. The figure for `COC(=O)[C@]12CC[C@@H](C)[C@H](C)[C@@H]1C1=CC[C@@H]3[C@@]4(C)C(C=O)=C[C@@](C)(COC(=O)c5ccco5)[C@@H]4[C@H](O)C[C@@]3(C)[C@]1(C)CC2` is -75.8% (active). Consider `O=S(=O)(NCCCNc1nccc(-n2ccc3cccnc32)n1)c1cccc(C(F)(F)F)c1`, for which the growth was 105%. For the molecule `CC(NNC(C)c1ccccc1)c1ccccc1` (stereo not given), the growth is 107%. The figure for `Cc1ccc(-c2nc(C(Cl)Cl)n3nc(-c4ccccc4)cc3n2)cc1` is 9.65% (active); for `COC(=O)c1cccc2c1N(C)c1c(cccc1C(=O)OC)CC2` it is 104%. The figure for `CCCOC(=O)n1cccc1` is 103%; for `CC(=O)Nc1nc(N)nc(NC(C)=O)c1N=O` it is 98.6%. The figure for `O=c1ccn(-c2ncnc3nc[nH]c23)cc1` is 96.5%; for `COc1ccc(-c2nc(SCCC(C)C)nc(Nc3ccc(F)c(Cl)c3)c2C#N)cc1` it is 68.3%. Consider `CC(C)CSc1nc(NN)c(C#N)c(-c2ccc(F)cc2)n1`, for which the growth is 68.9%. Regarding `Cn1c(=O)c2[nH]c(C3CC=CCC3)nc2n(C)c1=O` (stereo not given), the growth was 106%. The figure for `S=c1[nH]nc(-c2cc3ccc2CCc2ccc(cc2)CC3)n1-c1ccccc1` is 88.1%; for `COc1cccc(-c2cc3c(O)cc(C#N)cc3[nH]2)c1` it is 89.9%; for `NC(=N\N=C/c1ccc(O)cc1)/C(N)=N\N=C/c1ccc(O)cc1` it is 62.2%.

On to `OCCCCCCNc1ncnc2cc(Cl)ccc12`, for which the growth is 81.9%. Next, `COc1ccc(N=Cc2c(O)ccc3c2oc2cc(Cl)c(O)c(Cl)c23)cc1`: 91.5%; `N#Cc1c(-c2ccccc2)cc(-c2ccccc2)n(CC(=O)NO)c1=O`: 40.7%. Next, `O=C(c1ccccc1)C1OC1c1ccc([N+](=O)[O-])cc1` (stereo not given): 13.7%. Next, `COc1ccc(C2C(C#N)=C(N)Oc3c2ccc2ccccc32)cc1` (stereo not given): 23.5%. For `COc1cc(-c2nn(-c3cccc(NC(=O)Nc4cc(C(F)(F)F)cc(C(F)(F)F)c4)c3)cc2-c2ccncc2)ccc1Cl`, the growth is -43.6% (active).
